PI4K2A block = inhibitors of human PI4K2A | Q9BTU6 | purified PI4K2A, ADP-Glo luminescence, 1 h; hits give low values | activity change, negative = inhibition, % at 76.9 µM | hit rate 0.13% among 420,000 | AID 1346378; in the data active = activity change below about -50%; inconclusive = mostly about -30% to -49%;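 note: -100% = wells without enzyme as full effect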
Target sequence (Q9BTU6 whole entry, looked up): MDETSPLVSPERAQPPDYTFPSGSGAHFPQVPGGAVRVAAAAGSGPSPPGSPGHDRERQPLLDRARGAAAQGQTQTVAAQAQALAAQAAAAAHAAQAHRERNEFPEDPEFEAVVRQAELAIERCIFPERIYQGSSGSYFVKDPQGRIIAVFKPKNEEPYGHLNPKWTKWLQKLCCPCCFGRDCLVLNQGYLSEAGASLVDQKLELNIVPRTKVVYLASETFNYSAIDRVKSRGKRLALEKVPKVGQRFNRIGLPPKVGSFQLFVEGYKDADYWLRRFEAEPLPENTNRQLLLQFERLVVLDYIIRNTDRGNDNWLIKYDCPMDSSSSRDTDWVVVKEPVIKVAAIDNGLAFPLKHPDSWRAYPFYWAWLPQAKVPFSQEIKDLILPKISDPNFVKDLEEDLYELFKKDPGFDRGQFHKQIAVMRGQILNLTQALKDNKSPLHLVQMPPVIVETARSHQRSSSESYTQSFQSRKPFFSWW
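PI4K2A activity was measured by ADP-Glo luminescence: enzyme (4 ug/mL stock) and phosphatidylinositol (1.2 mM stock) in Tris pH 7.5/MgCl2/EGTA/Triton X-100 buffer were reacted with ATP (300 microM stock) for one hour at ambient temperature.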
GoLoco inh red = blocks human Gai1 binding to RGS12 GoLoco peptide, red readout. Potency, µM (series often up to 61.6 µM), without a hit: at the highest dose activity, negative = inhibition, hits mostly inhibitors. P63096. Gai1:RGS12 GoLoco peptide FP, rhodamine, 10 min. hit rate 0.44% among 230,000; active = well fitted inhibition curve with a large enough effect, not every such curve was filed as active; inactive = no such curve, though single readings can be large or run the other way; note: potency is the fitted concentration of half-maximal effect; nearly all actives have a fitted effect of over 30% in size
PI5P4K alpha inh = blocks human PI5P4K alpha kinase activity | hit rate 1.2% among 330,000 | PI5P4Kalpha enzyme, ADP-Glo luminescence, 60 min; hits give low values | max response, % | P48426; active = max response of -50% or lower; inconclusive = between -30% and -50%; inactive = -30% or higher; note: value at the top dose of about 77 µM
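Compounds were pin-transferred onto PI5P4Kalpha and substrate in HEPES pH 7.4 buffer with EGTA, CHAPS and 5% DMSO. ATP (5 microM final) started the reaction, which ran 60 minutes at room temperature before ADP-Glo detection.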
Pin1 inhibitor = inhibitors of human Pin1; Q13526; Pin1 FP peptide displacement, HiFluor488, 10 min; Potency, µM (highest dose often 115 µM), for inactives: at the highest dose activity, negative = inhibition, most hits filed as inhibitors; hit rate 0.009% among 390,000; AID 504891; active = well fitted inhibition curve with a large enough effect in the polarisation, with a control signal flat, not every such curve was filed as active; inconclusive = small, poorly fitted or top-dose-only effect, or effect the other way, or a change in a side signal; inactive = no such curve, though single readings can be large or run the other way; the % refers to the polarisation; note: potency is the fitted concentration of half-maximal effect
Target sequence (Q13526 whole entry, looked up): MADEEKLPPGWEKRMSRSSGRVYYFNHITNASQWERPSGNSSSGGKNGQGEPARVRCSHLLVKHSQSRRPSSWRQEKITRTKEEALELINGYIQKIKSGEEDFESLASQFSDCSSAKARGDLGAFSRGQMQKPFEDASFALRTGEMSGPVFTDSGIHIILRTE
KAT2A inh = blocks human GCN5L2 histone acetyltransferase; Q92830; GCN5L2 HAT assay, ThioGlo1 CoA-SH fluorescence; Potency, µM (series often up to 58.9 µM), for inactives: at the top dose activity change, negative = inhibition, most hits filed as inhibitors; hit rate 0.21% among 390,000; note: potency is the fitted concentration of half-maximal effect
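Free CoA generated was detected with ThioGlo1 (50uM) fluorescence at Ex340nm/Em540nm, read immediately and after 20 min at room temperature. Enzyme, 20 nM in HEPES pH 7.5 buffer, saw compounds 15 min before adding 75uM H3(1-25) peptide and 70uM acetyl-CoA.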
Tb PGK inh = blocks T. brucei phosphoglycerate kinase | P07378 | Potency, µM (series often up to 57.5 µM), for the others: at the top dose activity change, negative = inhibition, hits mostly inhibitors | PGK/GAPDH coupled, Kinase-Glo luminescence, 60 min | hit rate 0.043% among 380,000; note: potency is the fitted concentration of half-maximal effect; nearly all actives have a fitted effect of over 60% in size
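Recombinant glycosomal PGK reaction used 1,3-bisphosphoglycerate generated in-well by GAPDH (100nM final) in 100mM TEA pH 7.6, 5mM MgCl2, 0.01% Tween-20. After 60 minutes at room temperature, ATP was read by Kinase-Glo Plus luminescence end-point.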
The depositor's hits bear a star; ! = repeats disagree; [ ] = dose if it differs, or a comment. Only some compounds are listed: those with a hit (about 1.2% of all), similar ones and a draw of the others. Unless noted, calls come from the whole dose curve; as a rule, active = well fitted curve in the direction sought with a large enough effect; inconclusive = small, poorly fitted or top-dose-only effect, or another doubt; inactive = no such curve, though single readings can be large; an effect the other way counts as inactive or inconclusive. Unless noted, % is set by controls: 0 for no effect and ±100 for the full control effect.

Results for C=CCC[C@H](Cc1ccc(F)cc1)C(=O)OC[C@@H]1CCCN1C(=O)[C@@H](CC=C)CC(=O)NCCO ?
PI4K2A block: 0; PI5P4K alpha inh: -1; Pin1 inhibitor: -8%; KAT2A inh: -1%; Tb PGK inh: -1%

What do the screens show for `Cn1cccc1CC(=O)NN=C/C=C\c1ccco1`?
PI4K2A block: -52*

How did CC1(C)OC(=O)C2=C(C[C@@H](CCc3ccccc3)O[C@@H]2c2ccc(F)cc2)O1 do in these assays?
PI4K2A block: 0; PI5P4K alpha inh: 13

Results for CC1=C(C(=O)OCc2ccccc2)C(c2ccc(Br)cc2)NC(=O)N1CCCCCC(=O)O (stereo unspecified) ?
PI4K2A block: 2; PI5P4K alpha inh: -21; Pin1 inhibitor: -2%; Tb PGK inh: -2%

Results for CCC1=NNc2cccc3c(OC)ccc1c23 ?
GoLoco inh red: 18µM*; KAT2A inh: -8%

Results for CCCCn1c(N)c(N(CCOC)C(=O)CCC2CCCCC2)c(=O)[nH]c1=O ?
PI4K2A block: 0; PI5P4K alpha inh: 4; Pin1 inhibitor: -1%; KAT2A inh: 2%; Tb PGK inh: inactive

What do the screens show for `COc1ccc(N=C2NC(=O)/C(=C/c3ccc(O)c(OC)c3)S2)cc1`?
PI4K2A block: 1; GoLoco inh red: 2%; PI5P4K alpha inh: -62*; Pin1 inhibitor: inconclusive; KAT2A inh: -10%; Tb PGK inh: -5%

How did COc1cc(/C=C2\SC(c3ccccc3)=NC2=O)cc(Cl)c1O do in these assays?
PI4K2A block: -1; GoLoco inh red: 157%; PI5P4K alpha inh: -99*; Pin1 inhibitor: 6%; KAT2A inh: -15%; Tb PGK inh: -24%

How did CCOc1ccc(Nc2nc(N)c3ccccc3n2)cc1 do in these assays?
PI4K2A block: -80*; PI5P4K alpha inh: -28; Pin1 inhibitor: -8%; KAT2A inh: -8%; Tb PGK inh: inconclusive

What do the screens show for `O=C(Nc1ccc(O)cc1)c1ccc2c(c1)C(=O)N(Cc1ccco1)C2=O`?
PI4K2A block: -4; GoLoco inh red: 6%; PI5P4K alpha inh: -57*; Pin1 inhibitor: inconclusive; KAT2A inh: -2%; Tb PGK inh: -12%

What do the screens show for `Cc1ccc(NC(=O)CN2C(=O)N/C(=C\c3cccn3-c3cccc(C(=O)O)c3)C2=O)cc1`?
PI4K2A block: -5; GoLoco inh red: 10%; PI5P4K alpha inh: -76*; Pin1 inhibitor: -2%; KAT2A inh: inconclusive; Tb PGK inh: inconclusive

What do the screens show for `CCCCCCCC/C=C\CCCCCCCC(N)=O`?
GoLoco inh red: 22µM*!; KAT2A inh: -5%

Results for CC1=C(C#N)C(=O)NC(=O)/C1=C\c1ccc(-c2cc(C)c(C)cc2[N+](=O)[O-])o1 ?
PI4K2A block: -10; GoLoco inh red: 0%; PI5P4K alpha inh: -65*; KAT2A inh: inconclusive; Tb PGK inh: -14%

What do the screens show for `Cc1cccc(C(=O)Nc2nnc(SCC(=O)Nc3ccc4c(c3)oc3ccccc34)s2)c1`?
PI4K2A block: 1; GoLoco inh red: 7.9µM*; PI5P4K alpha inh: -11; Pin1 inhibitor: 2%; KAT2A inh: -17%; Tb PGK inh: -7%

What do the screens show for `Cc1noc(-c2ccc(N3CCCCC3C)c([N+](=O)[O-])c2)n1` (stereo unspecified)?
PI4K2A block: -8; Pin1 inhibitor: 23%; KAT2A inh: -14%; Tb PGK inh: -1%

How did O=C(CCCN1C(=O)/C(=C/c2ccco2)SC1=S)Nc1ccccc1C(=O)O do in these assays?
PI4K2A block: -2; GoLoco inh red: 33%; PI5P4K alpha inh: -82*; Pin1 inhibitor: inconclusive; KAT2A inh: -25%; Tb PGK inh: -28%

Results for CC1CCC(C(C)C)C(OC(=O)C[n+]2cccc(C(N)=O)c2)C1 (stereo unspecified) ?
PI4K2A block: 2; GoLoco inh red: 8%; PI5P4K alpha inh: -75*; Pin1 inhibitor: -4%; KAT2A inh: inconclusive; Tb PGK inh: inactive

How did O=Cc1ccc(O)cc1O do in these assays?
PI4K2A block: 3; PI5P4K alpha inh: -2; Pin1 inhibitor: 3%; KAT2A inh: -11%; Tb PGK inh: -5%

What do the screens show for `Nc1nc(=S)c2[nH]c(=S)[nH]c2[nH]1`?
PI4K2A block: -14; PI5P4K alpha inh: inconclusive; Pin1 inhibitor: -7%; Tb PGK inh: -8%

What do the screens show for `COc1ccccc1NC(=O)CCCCCN1C(=O)c2cccc([N+](=O)[O-])c2C1=O`?
PI4K2A block: -1; PI5P4K alpha inh: -1; Pin1 inhibitor: -11%; KAT2A inh: -3%; Tb PGK inh: -1%

What do the screens show for `CCCCCCc1cc2cc(-c3nnc(-c4ccccc4OC)o3)c(=O)oc2cc1O`?
PI4K2A block: -3; GoLoco inh red: 48%; PI5P4K alpha inh: -88*; Pin1 inhibitor: inconclusive; KAT2A inh: -7%; Tb PGK inh: inconclusive

How did O=C(CSc1nc(NS(=O)(=O)c2ccccc2)cc(=O)[nH]1)Nc1ccc(Cl)cc1 do in these assays?
PI4K2A block: -27; GoLoco inh red: 24%; PI5P4K alpha inh: inconclusive; Pin1 inhibitor: 82%; KAT2A inh: -18%; Tb PGK inh: inconclusive

How did COc1cc(/C=C2\C(=N)N3N=C(S(C)(=O)=O)SC3=NC2=O)ccc1OCCOc1ccc(C)cc1 do in these assays?
PI4K2A block: -4; PI5P4K alpha inh: inconclusive; Pin1 inhibitor: 6%; KAT2A inh: 4%; Tb PGK inh: -6%

How did C/C=C/C(=O)Nc1cccc(C2=NOC3(C2)C[C@H](C(N)=O)N(C(=O)/C=C/C)C3)c1 (stereo partly specified) do in these assays?
PI4K2A block: 1; GoLoco inh red: 4%; PI5P4K alpha inh: 0; Pin1 inhibitor: -2%; KAT2A inh: -20%; Tb PGK inh: -6%

What do the screens show for `Cc1nnc(Sc2cc(C(=O)NCc3ccco3)c3ccccc3n2)s1`?
PI4K2A block: -3; GoLoco inh red: 0%; PI5P4K alpha inh: -12; Pin1 inhibitor: -3%; KAT2A inh: -11%; Tb PGK inh: -9%

How did CN1CCN(c2nc(-c3cccc([N+](=O)[O-])c3)nc3ccccc23)CC1 do in these assays?
PI4K2A block: 2; PI5P4K alpha inh: 9; Pin1 inhibitor: inconclusive; KAT2A inh: -3%; Tb PGK inh: -1%

How did CCOC(=O)c1ccc(NC(=O)c2c(NCc3cccs3)sc3c2CCCCC3)cc1 do in these assays?
PI4K2A block: -14; Pin1 inhibitor: inconclusive; KAT2A inh: 22µM*; Tb PGK inh: -3%

Results for N#Cc1cccc(-c2nc3cnc(N4CCOCC4)nc3n(C3CC3)c2=O)c1 ?
GoLoco inh red: 3.2µM*; KAT2A inh: -10%

Results for NC1=NC(=O)/C(=C\c2ccco2)S1 ?
PI4K2A block: -13; GoLoco inh red: -13%; PI5P4K alpha inh: -96*; Pin1 inhibitor: inconclusive; KAT2A inh: 3%; Tb PGK inh: -13%

How did CS(=O)(=O)Nc1ccc(-c2ccc(/C=C3\SC(N)=NC3=O)o2)cc1 do in these assays?
PI4K2A block: -4; PI5P4K alpha inh: -65*; Pin1 inhibitor: inconclusive; KAT2A inh: -6%; Tb PGK inh: -12%
